The nature of assay [1]: inhibitors of TNFa-induced NFkB p65 translocation, primary screen, imaging, HUVEC, MLSMR starter and 10KST1 sets (AID 438;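 active = inhibition above 20% together with a positive visual image hit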;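 also: compound added about 3h40 before a 20 min TNFalpha stimulation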;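 as to inhibition: signal is the nuclear over cytoplasmic p65 intensity ratio per well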). The settings on record: HUVEC TNFa-induced p65 nuclear translocation; cell count: measured here: nuclei count (cytotoxicity indicator), at 2.08 µM; inhibition: at 2 µM, stronger effect = higher value, 0% TNFa-plus-vehicle, 100% no-TNFa wells.
Assay [2] in a line: inhibitors of mutant huntingtin aggregation, primary screen, imaging, exon1htt(103Q)mCFP cells, high-content imaging (AID 483;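 active = visual image review flags a hit and inhibition of aggregation exceeds 20%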;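 also: compound exposure lasted 3 days before fixation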;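 as to nuclei count: percent of the per-plate median nuclei count of sample wells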). The note with it: exon1htt(103Q)mCFP cell line, aggregate imaging, at 2 µM; inhibition of aggregation: stronger effect = higher value; nuclei count: measured here: cell count, toxicity.
The nature of assay [3]: inhibitors of E-selectin induction by TNFa, primary screen, imaging, HUVEC, immunofluorescence, MLSMR starter and 10KST1 sets (AID 487;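 active = visually confirmed hit in the image check and inhibition above 20%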;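 as to inhibition: signal is fraction of cell area covered by stained E-selectin grains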;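 as to nuclei count: 100% = median nuclei count of all wells on the same plate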). The settings on record: HUVEC TNFalpha-induced E-selectin immunofluorescence imaging, at 2 µM; inhibition: stronger effect = higher value; nuclei count: measured here: cell number, toxicity.
The nature of assay [4]: DUSP6 inhibitors restoring Erk phosphorylation by chemical complementation, primary imaging in DUSP6-transfected HeLa (AID 609;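 active = compounds giving at least 50% inhibition in the cell-based MKP-3 phosphatase rescue imaging test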;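 as to inhibition: phospho-Erk level distribution per well compared with pooled transfected vehicle control wells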). The note with it: HeLa MKP-3 transfected, phospho-Erk imaging KS statistic, at 10 µM, cells stimulated with TPA for 15 min.
In assay [5] the target is Dual specificity protein phosphatase 6 (Homo sapiens) (UniProt Q16828). Described as above. The settings on record: HeLa MKP-3 transfected, phospho-Erk imaging KS statistic; at 10 µM; stronger effect = higher value; cells stimulated with TPA for 15 min.
Sequence of Dual specificity protein phosphatase 6 (Homo sapiens) (Q16828 whole entry, looked up): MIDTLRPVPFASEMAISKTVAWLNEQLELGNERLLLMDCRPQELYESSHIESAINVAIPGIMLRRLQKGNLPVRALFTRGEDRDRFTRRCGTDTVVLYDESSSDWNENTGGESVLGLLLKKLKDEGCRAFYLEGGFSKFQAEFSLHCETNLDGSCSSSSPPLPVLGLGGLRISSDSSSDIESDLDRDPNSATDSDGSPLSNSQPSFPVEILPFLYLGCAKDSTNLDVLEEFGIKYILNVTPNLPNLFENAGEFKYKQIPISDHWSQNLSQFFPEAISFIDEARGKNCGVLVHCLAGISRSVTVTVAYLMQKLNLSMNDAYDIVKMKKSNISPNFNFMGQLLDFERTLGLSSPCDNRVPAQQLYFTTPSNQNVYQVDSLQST
Assay [6] concerns the target Voltage-gated potassium channel subunit beta-2 (Rattus norvegicus) (UniProt P62483). Nature of the assay: KvBeta enzyme negative modulators, primary screen, biochemical, NADPH fluorescence (AID 622;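 active = fluorescence slope higher than the sample average by over 3 SD, cut at about -0.22 in these data, passing the limit was not always enough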;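 also: slope of raw intensity against log time taken from 70 to 1610 s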). The note with it: recombinant KvBeta, 4-cyanobenzaldehyde reduction, at 10 µM, stronger effect = higher value.
The target is the same in assay [7]. Nature of the assay: KvBeta positive modulators, primary screen, biochemical, NADPH fluorescence (AID 623).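 Also: fluorescence intensity change per second fitted from 20 to 320 s.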 The settings on record: Recombinant KvBeta, NADPH fluorescence decrease slope, 10 min; at 10 µM; stronger effect = lower value.
Assay [8] deals with Alpha-2C adrenergic receptor (Homo sapiens) (UniProt P18825). Nature of the assay: modulators of alpha2C/GIRK thallium flux, primary screen, cell-based, HEK293 alpha2C/GIRK1/2 (AID 624;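 active = fluorescence slope after compound addition differing from the mean of all screened samples at 99.7% confidence, in either direction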;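 also: slope of fluorescence ratio to pre-addition baseline per second over 15 to 24 s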). The note with it: thallium flux BTC fluorescence, at 10 µM, actives lie on both sides.
Sequence of Alpha-2C adrenergic receptor (Homo sapiens) (P18825 whole entry, looked up): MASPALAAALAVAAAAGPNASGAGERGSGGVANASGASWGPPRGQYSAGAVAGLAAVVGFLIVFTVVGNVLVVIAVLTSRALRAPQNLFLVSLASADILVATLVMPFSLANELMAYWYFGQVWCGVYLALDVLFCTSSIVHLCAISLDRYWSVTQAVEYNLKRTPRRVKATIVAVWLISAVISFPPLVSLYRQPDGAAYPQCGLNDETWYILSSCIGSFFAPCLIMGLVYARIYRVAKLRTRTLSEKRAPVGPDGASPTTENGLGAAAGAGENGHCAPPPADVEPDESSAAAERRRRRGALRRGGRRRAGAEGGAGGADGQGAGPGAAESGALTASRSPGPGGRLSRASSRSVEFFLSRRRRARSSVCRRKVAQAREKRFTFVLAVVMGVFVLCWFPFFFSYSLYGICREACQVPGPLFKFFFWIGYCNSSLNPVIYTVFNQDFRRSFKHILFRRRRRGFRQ
The nature of assay [9]: inhibitors of larval lipid processing in zebrafish, primary screen, whole organism, PED6 fluorescence, gall bladder and intestine (AID 686;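 active = a full or partial loss of lipid-probe fluorescence in the fish gall bladder, intestine or both, judged by eye; inactive = no fluorescence loss, or compound toxic to the fish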;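 also: larvae 5 to 7 days old with five fish per well; signal comes from phospholipase A2 cleavage of quenched PED6 carried via bile; overnight exposure to compound and PED6 before scoring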). The settings on record: Zebrafish larvae PED6 lipid processing, fluorescence scoring; screened at 20 µM (by protocol).
Assay [10] can be described thus: inhibitors of Chlamydomonas gravitaxis, primary screen, whole organism, Chlamydomonas reinhardtii, WT vs cilia-less mutant, absorbance, 96-well (AID 463189;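 active = inhibition at or above 50% relative to wild type and mutant plate controls; inactive = inhibition below 50%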;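 also: 0% = wild type cc124 cells in DMSO and 100% = ciliumless bld1 mutant cells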). The note with it: OD600 absorbance, 2 days, at 10 µM, stronger effect = higher value.
A short description of assay [11]: inhibitors of Sendai virus-induced IRF3 signaling, primary screen, TLR/RLR signaling modifier project, cell-based, Sendai virus stimulus, luciferase, 10K MLSCN set (AID 602276;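 active = inhibition at or above 50% at 10 µM; inactive = inhibition below 50%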;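 also: firefly luciferase from ISG56 promoter only with Renilla not read in this screen; 0% = Sendai virus plus DMSO and 100% = medium plus DMSO without virus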). The note with it: HEK293 RL24 IRF3 luciferase reporter, at 10 µM, stronger effect = higher value.
The nature of assay [12]: inhibitors of poly I:C-induced TLR3 signaling, primary screen, cell-based, poly I:C stimulus, luciferase, 10K MLSCN set (AID 602277;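 active = inhibition of the reporter signal at or above 50%; inactive = inhibition below 50%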). The note with it: HEK293-TLR3 RL24 IRF3 luciferase reporter, at 10 µM, stronger effect = higher value.
Where [13] appears, read: measured here: cell density z-score.
Where [14] appears, read: measured here: nuclear c-Myc green intensity z-score.
[15] abbreviates: measured here: nuclear pErk red intensity z-score, stronger effect = higher value.

Active and inactive are the calls of the source.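 The calls were made as follows, unless noted: active = NADPH fluorescence slope more negative than the mean of all samples by about 3 SD, 99.7% confidence; inactive = the rest.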

Sequence of Voltage-gated potassium channel subunit beta-2 (Rattus norvegicus) (P62483 whole entry, looked up): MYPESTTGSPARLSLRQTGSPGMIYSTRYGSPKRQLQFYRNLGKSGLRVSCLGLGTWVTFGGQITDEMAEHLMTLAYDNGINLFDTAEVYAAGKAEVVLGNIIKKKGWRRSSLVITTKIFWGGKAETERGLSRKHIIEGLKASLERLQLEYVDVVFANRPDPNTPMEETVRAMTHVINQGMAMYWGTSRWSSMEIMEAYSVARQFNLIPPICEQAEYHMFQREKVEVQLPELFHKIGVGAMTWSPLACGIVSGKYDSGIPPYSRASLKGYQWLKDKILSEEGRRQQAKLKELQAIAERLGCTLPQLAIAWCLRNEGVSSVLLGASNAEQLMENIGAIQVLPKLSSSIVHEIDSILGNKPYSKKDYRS

As for `CCOc1ccc(CSC(CC(=O)O)C(=O)O)cc1` (stereo not given), the cell count in assay [1] turned out to be 670. The inhibition was -12.9% (inactive) in [1]; -17.6% (inactive) in [3]; -6.86% (inactive) in assay [5]; 2.66% (inactive) in assay [10]; 13.1% (inactive) in assay [11]; 29.3% (inactive) in [12]. In [2], the inhibition of aggregation was 18.1% (inactive). The nuclei count was 98.8% in [2] and 137% in [3]. In addition, the values for the z-score in assay [4] (setting [13]), in assay [4] (setting [14]) and in assay [4] (setting [15]) were -0.325, -0.101 and 1.94, respectively. In addition, in [6], the fluorescence slope is -0.356 (inactive). The NADPH fluorescence slope in assay [7] was -2.7e-05 (inactive). For the same compound, the slope in assay [8] was 0.00455 (inactive). The call in assay [9] was inactive.

For `CC1(C)S[C@@H]2[C@H](NC(=O)C(C(=O)O)c3ccccc3)C(=O)N2[C@H]1C(=O)O` (stereo not given in full), the cell count in assay [1] is 588. The inhibition is -12.5% (inactive) in assay [1]; -51.3% (inactive) in assay [3]; 13.3% (inactive) in assay [5]; 37.9% (inactive) in [10]; -4.51% (inactive) in assay [11]; 13% (inactive) in assay [12]. In [2], the inhibition of aggregation is -7.6% (inactive). Also, the nuclei count in assay [2] came out at 99.1%; in [3] it was 138%. Also, the z-score in assay [4] (setting [13]) was 0.424; in assay [4] (setting [14]) it was 0.193; in assay [4] (setting [15]), -0.471. In addition, the fluorescence slope in [6] was -0.487 (inactive). In addition, the NADPH fluorescence slope in [7] is -2.7e-05 (inactive). Also, the slope in assay [8] is 0.00471 (inactive). Further, the result in [9] was inactive.

With `Nc1ccc2[nH]ncc2c1`, the cell count in [1] was 684. In addition, the inhibition was 7.9% (inactive) in assay [1]; -64.7% (inactive) in assay [3]; 27.9% (inactive) in [5]; -11% (inactive) in assay [10]; 11.4% (inactive) in assay [11]; 31.1% (inactive) in assay [12]. The inhibition of aggregation in [2] is -14.5% (inactive). Further, the nuclei count is 106% in assay [2] and 141% in [3]. Further, the z-score in assay [4] (setting [13]) was 0.816; in assay [4] (setting [14]), 1.08; in assay [4] (setting [15]) it was -0.122. For the same compound, the fluorescence slope in assay [6] is -0.496 (inactive). The NADPH fluorescence slope in assay [7] was -6.9e-05 (inactive). Further, the slope in assay [8] was 0.00441 (inactive). Moreover, the outcome in assay [9] was inactive.

As to `CCC(=O)c1ccc(O)cc1`, the cell count in assay [1] came out at 663. Besides, the inhibition in assay [1] is 0.5% (inactive); in assay [3] it was -19.7% (inactive); in [5], 19% (inactive); in assay [10], -6.67% (inactive); in [11], 13.6% (inactive); in [12], 5.36% (inactive). The inhibition of aggregation in assay [2] was -14% (inactive). In addition, the values for the nuclei count in [2] and in assay [3] were 101% and 118%, respectively. Further, the results for the z-score in assay [4] (setting [13]), in assay [4] (setting [14]) and in assay [4] (setting [15]) were -0.298, -0.183 and 0.759, respectively. Also, in assay [6], the fluorescence slope was -0.496 (inactive). In addition, the NADPH fluorescence slope in assay [7] is 8.5e-06 (inactive). For the same compound, in [8], the slope is 0.00491 (inactive). For the same compound, the compound was classed as inactive in assay [9].

`COC1=CC(=O)CC(C)C12Oc1c(Cl)c(OC)cc(OC)c1C2=O` (stereo not given): the cell count in assay [1] worked out at 555. Besides, the inhibition is -5% (inactive) in assay [1]; -16.1% (inactive) in assay [3]; -8.38% (inactive) in assay [5]; -7.52% (inactive) in assay [10]; 22.1% (inactive) in assay [11]; 38.6% (inactive) in [12]. Besides, the inhibition of aggregation in assay [2] was 6.9% (inactive). For the same compound, the nuclei count in [2] amounted to 105%; in [3], 122%. Further, the values for the z-score in assay [4] (setting [13]), in assay [4] (setting [14]) and in assay [4] (setting [15]) were -1.48, -1.27 and 1.79, respectively. For the same compound, the fluorescence slope in assay [6] is -0.459 (inactive). Also, the NADPH fluorescence slope in [7] was -3.3e-05 (inactive). Besides, the slope in assay [8] was 0.00463 (inactive). In addition, in [9], the result was inactive.

The record behind these values is PubChem BioAssay.
